Screening data: PubChem BioAssay, National Center for Advancing Translational Sciences (NCATS)
Tb PYK inh – inhibitors of Trypanosoma brucei pyruvate kinase; TbPYK enzyme, Kinase-Glo Plus ATP luminescence, 45 min; Potency, µM (titrated, usually from 76.8 µM), without a hit: at the top dose activity, negative = inhibition, most hits filed as inhibitors; 410,000 compounds, 0.12% hits; note: potency is the fitted concentration of half-maximal effect; nearly all actives have a fitted effect of over 50% in size
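ADP (130 uM final) triggers the TbPYK reaction after compound addition; incubation is 45 min at room temperature. Kinase-Glo Plus is then added and luminescence imaged. Normalized data are fitted to concentration-effect curves.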
FMDV antiviral – foot and mouth disease virus antiviral activity | Potency, µM (highest dose often 57.9 µM), without a hit: top-dose activity change, negative = inhibition, most hits filed as inhibitors | FMDV antiviral cell-based qHTS | 410,000 compounds, 1.2% hits; calls by dose curve; tested in HEK293T cells; note: read-out not given here; potency is the fitted concentration of half-maximal effect; nearly all actives have a fitted effect of over 45% in size
Sm TGR inh – blocks Schistosoma mansoni thioredoxin glutathione reductase; purified TGR, DTNB reduction, TNB absorbance 405 nm; Potency, µM (highest dose often 114 µM), for inactives: top-dose activity change, negative = inhibition, hits mostly inhibitors; 360,000 compounds, 3% hits; note: potency is the fitted concentration of half-maximal effect; nearly all actives have a fitted effect of over 60% in size
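Kinetic colorimetric format: TGR-catalysed, NADPH-driven DTNB reduction monitored via TNB absorbance. Enzyme dispensed at 20 nM; compound exposure 15 min at room temperature before reaction start.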
HCMV antiviral – blocks human cytomegalovirus replication; 410,000 compounds, 4.5% hits; HFF cells, HCMV-luciferase reporter, 72 h; hits give low values; AID 1259415; activity change, negative = inhibition, % at 57.5 µM; in the data active = activity change below about -60%; inconclusive = no clear call, values can overlap the other calls; inactive = above about -39%
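Cell-based, HFFs, 1000 cells/well, 16 h 37C; cpds in DMSO + HCMV-luc, MOI 1 PFU/cell; 72 h 37C; OneGlo luminescence after 5 min RT; norm. to buffer vs Salinomycin 10uM.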
FBPA Giardia inh – blocks Giardia fructose-bisphosphate aldolase activity. Potency, µM (doses to about 59.6 µM), for inactives: at the top dose activity, negative = inhibition, usual class: inhibitors. purified Giardia FBPA. A8B2U2. 290,000 compounds, 0.71% hits; note: potency is the fitted concentration of half-maximal effect; nearly all actives have a fitted effect of over 55% in size
Target sequence (A8B2U2 whole entry, looked up): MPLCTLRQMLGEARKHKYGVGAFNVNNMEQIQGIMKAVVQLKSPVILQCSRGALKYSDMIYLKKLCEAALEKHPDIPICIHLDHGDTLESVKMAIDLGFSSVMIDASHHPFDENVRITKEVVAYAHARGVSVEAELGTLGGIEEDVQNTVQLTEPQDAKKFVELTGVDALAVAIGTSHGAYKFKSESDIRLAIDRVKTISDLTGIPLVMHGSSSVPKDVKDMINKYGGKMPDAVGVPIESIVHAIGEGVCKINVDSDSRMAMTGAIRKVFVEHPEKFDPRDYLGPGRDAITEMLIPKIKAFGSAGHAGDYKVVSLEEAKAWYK
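Giardia FBPA (40 nM reagent) was preincubated 10 min at RT with compound (up to 57.5 uM final), then substrate plus GAPDH/TPI/NAD/arsenate coupling system with diaphorase/resazurin was added; resorufin fluorescence (525/598 nm) was read after 20 min.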
RE007 growth inh – less growth of the S. pombe RE007 Vpr strain | S. pombe RE007 Vpr strain, BacTiter-Glo ATP luminescence, 24 h | Potency, µM (highest dose often 92.2 µM), for the others: at the top dose activity change, negative = less growth, hits mostly inhibitors | 360,000 compounds, 0.21% hits | AID 651644; active = well fitted falling curve with a large enough effect; inconclusive = small, poorly fitted or top-dose-only effect; inactive = no such curve, though single readings can be large or run the other way; note: potency is the fitted concentration of half-maximal effect; nearly all actives have a fitted effect of over 50% in size
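Fission yeast strain RE007, carrying one chromosomally integrated HIV-1 vpr copy, was seeded at OD 0.01 in PMG+AL medium with 23 nL pinned compound. After 24 h at 30 °C and 99% humidity, viability was read by BacTiter-Glo luminescence.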
The depositor's hits bear a star; ? = inconclusive; / = no result shown; [ ] = remark or other dose. Sampled rows, rich in hits. Any-hit rate of the full collection: about 7.7%. Unless noted, calls come from the whole dose curve; as a rule, active = well fitted curve in the direction sought with a large enough effect; inconclusive = small, poorly fitted or top-dose-only effect, or another doubt; inactive = no such curve, though single readings can be large; an effect the other way counts as inactive or inconclusive. % is set by controls: 0 for no effect and ±100 for the full control effect.

SMILES	Tb PYK inh	FMDV antiviral	Sm TGR inh	HCMV antiviral	FBPA Giardia inh	RE007 growth inh
CC1CCN(C(=O)CN2c3ccc(C(C)C)cc3-c3ccccc3S2(=O)=O)CC1	-2%	54%	-2%	24	/	/
COc1ccc(N(C(=O)c2cnccn2)C(C(=O)NCc2ccccc2)c2ccc(O)cc2)cc1 (centres undefined)	2%	83%	28µM*	-19	2%	-13%
CC(=O)N1CCOc2ccc(S(=O)(=O)N3CCC(C(=O)Nc4ccc(C)cc4C)CC3)cc21	7%	-12%	-3%	-34	/	-11%
CCc1nc2ccc(C(=O)N3CCN(C)CC3)cn2c1N(CCC(C)C)CCN(C)C	5%	-11%	/	-72*	/	4%
COc1ccccc1NS(=O)(=O)c1ccc(C(=O)OCC(=O)NCc2ccco2)cc1	-5%	-14%	40µM*	36	6%	0%
O=C(NCc1ccccc1Cl)O[C@H]1CC[C@@]23CCCN2C(=O)CCC[C@H]3[C@H]1Cc1ccccc1	/	/	/	-2	/	/
NS(=O)(=O)c1ccc(CCNCc2ccccc2OCc2ccc(Cl)cc2)cc1	-1%	-25%	3%	-16	?	-7%
Cc1ccc(C(=O)CC(C(=O)O)n2cncn2)cc1 (centres undefined)	-6%	-3%	-20%	-2	-10%	5%
COC(=O)c1ccc(CSc2ccc3nnc(-c4cccc(F)c4)n3n2)o1	?	?	25µM*	34	-20%	4%
COC(=O)C1=C(C(=O)OC)SC2(S1)C(C(=O)OC)=C(C(=O)OC)SC1=C2c2cc(C)cc(C)c2NC1(C)C	4%	-21%	3%	32	3%	4%
CC(=O)Nc1ccc(Oc2cc(C#N)c(C#N)cc2N2CCOCC2)cc1	-31%	-21%	-4%	13	6%	13%
CC(C)CNC(=O)c1csc(C(O)C(C)C)n1 (centres undefined)	/	/	/	-3	/	/
Cc1ccc(S(=O)(=O)c2nnn3c2nc(NC(C)c2ccccc2)c2sccc23)cc1 (centres undefined)	5%	-30%	0%	-71*	/	/
CN(O)/C=N/C(=S)Nc1ccc(Cl)cc1Cl	-13%	15%	0.56µM*	?	?	-25%
Cc1ccc(C)c(N2CCN(C(=O)CCc3c(C)nn(-c4ccc(N5CCCC5)nn4)c3C)CC2)c1	-1%	?	-3%	-63*	/	/
Cc1ccc(/C=C/C(=O)NCc2ccco2)o1	/	/	13µM*	-20	-6%	/
CCOc1ccc(C2CC(=O)c3c([nH]c(C(=O)OCCOc4ccccc4)c3C)C2)cc1 (centres undefined)	6%	-23%	-1%	-106*	/	/
NC(=O)C1CCN(CC(=O)N2N=CCC2c2ccccc2)CC1 (centres undefined)	4%	2%	14%	-103*	1%	11%
CCCCN(C)C(=O)CSc1nc2ccccc2nc1Cc1ccc(C)cc1	-3%	-20%	-3%	-7	/	/
Cc1ccc(-n2c3c(cc(-c4nc(-c5ccc(Cl)cc5)cs4)c2=O)C(=O)CC(C)(C)C3)cc1	2%	-6%	12%	5	/	/
CSc1ncc(Cl)c(C(=O)Nc2nc3ccc(F)cc3s2)n1	4%	-7%	9%	27	/	/
Cc1ccc(N2C(=O)C3C4C=CC(CNC(=S)N5CCN(c6ccccc6)CC5)(O4)C3C2=O)cc1 (centres undefined)	-16%	?	2.5µM*	-32	-4%	5.6µM*
CCCCCCc1cc2cc(C(=O)NCc3ccccc3)c(=N)oc2cc1O	5%	-11%	0%	-69*	-11%	-6%
COc1ccc(-c2cc(C(F)F)n3ncc(C(=O)Nc4ccc(C(=O)N5CCOCC5)cc4)c3n2)cc1	3%	-18%	/	-68*	2%	10%
Cc1oc(=O)c(NC(=O)c2cccc(Cl)c2)cc1C(=O)c1ccccc1	?	-21%	4.5µM*	-84*	-19%	14µM*
SMILES	Tb PYK inh	FMDV antiviral	Sm TGR inh	HCMV antiviral	FBPA Giardia inh	RE007 growth inh
CCc1ccc(-c2[nH]nc3nc(-c4cc(OC)ccc4OC)cc(C(=O)O)c23)cc1	-5%	-13%	2%	10	/	/
CCCN(CC(=O)Nc1ccccc1OC)Cc1c(O)ccc2ccccc12	3%	-3%	2µM*	11	-14%	-4%
O=C(Nc1ccccc1)C12CC1/C(=N\O)c1ccccc1O2 (centres undefined)	/	-7%	/	/	/	/
COc1ccc(Br)c2c1-c1nc(NC(=O)c3ccccc3SC)sc1C2	-1%	-23%	0%	-63*	/	/
Cc1ccc2oc3c(c(=O)c2c1)C(c1ccc(OCC(N)=O)cc1)N(Cc1ccc2c(c1)OCO2)C3=O (centres undefined)	1%	-18%	0%	-2	/	/
CN1CCN(C(=O)/C=C/c2ccc([N+](=O)[O-])o2)CC1	-4%	-16%	18µM*	-101*	-16%	/
CC1CCN(C2CC(=O)N(c3ccc(Br)cc3Br)C2=O)CC1 (centres undefined)	-2%	-22%	20µM*	-31	0%	40µM*
O=c1oc(-c2ccccc2)cc(Cl)c1Cl	-4%	25µM*	?	-101*	2%	?
CCCNC(=O)CS(=O)(=O)Cc1nc(-c2ccccc2C)oc1C	-2%	-13%	50µM*	5	0%	0%
COCCn1ccc2c(OCC(=O)Nc3ccccc3F)cccc2c1=O	-15%	12%	-5%	48	/	/
Cc1[nH]n(-c2ccc([N+](=O)[O-])cc2)c(=O)c1C=NCCN1CCN(C(=O)c2ccc(F)cc2)CC1	3%	4%	-26%	1	3%	-11%
CNc1cc(C(F)(F)F)nc(-c2ccccn2)n1	11%	-3%	-1%	18	19%	24%
O=C1CN(/N=C\c2ccc([N+](=O)[O-])o2)C(=O)N1	/	/	/	/	-24%[21.7 µM]	/
CCOC(=O)C(C)Sc1ncc(OC)c(Sc2ccc(Cl)cc2)n1 (centres undefined)	5%	?	-21%	-2	1%	1%
CC(C)(C)OC(=O)NCCCCCNC(=O)c1[nH]cnc1C(=O)Nc1ccc(Cl)cc1	-1%	32µM*	-5%	-39	/	2%
CC(C)(C)OC(=O)N1CCN(C(=O)c2[nH]cnc2C(=O)Nc2ccon2)CC1	0%	3%	0%	-28	/	8%
Cc1ccc(N2C(=O)[C@@H]3CSC(c4ccc(Cl)cc4)N3C2=O)cc1 (some centres undefined)	-7%	-7%	1%	-9	/	/
Cc1cc2nc(-c3ccccc3Br)n(C(C(=O)NC(C)(C)C)c3ccccc3)c2cc1C (centres undefined)	/	/	/	-99*	/	/
CCN1CCN(Cc2c(O)ccc3c2O/C(=C\c2ccc(C)cc2)C3=O)CC1	-2%	20%	?	-33	-2%	2%
O=C(CSc1nnc(NC(=O)C2CCC2)s1)Nc1ccc(N2CCOCC2)cc1	-2%	-12%	-5%	-108*	-2%	-11%
